Screens: PubChem, Sanford-Burnham Center for Chemical Genomics
Hits are enriched below; roughly 28% of the tested compounds scored in any of these assays.
PTK2B oligo ant – blocks oligomerization of human Pyk2 in cells; Q14289; Q293 cells, Pyk2 FERM NanoBiT luminescence; stronger effect = lower value; z-score (the deposit names both 25 µM and 10 µM); hit rate 0.83% among 99,000; AID 1347419;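 active = Z-score of -3 or lower, scaled per plate to the spread of control and sample wells; inactive = z-score above -3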;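 note: negative z-score means lost luminescence so less FERM oligomerization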
Target sequence (Q14289 whole entry, looked up): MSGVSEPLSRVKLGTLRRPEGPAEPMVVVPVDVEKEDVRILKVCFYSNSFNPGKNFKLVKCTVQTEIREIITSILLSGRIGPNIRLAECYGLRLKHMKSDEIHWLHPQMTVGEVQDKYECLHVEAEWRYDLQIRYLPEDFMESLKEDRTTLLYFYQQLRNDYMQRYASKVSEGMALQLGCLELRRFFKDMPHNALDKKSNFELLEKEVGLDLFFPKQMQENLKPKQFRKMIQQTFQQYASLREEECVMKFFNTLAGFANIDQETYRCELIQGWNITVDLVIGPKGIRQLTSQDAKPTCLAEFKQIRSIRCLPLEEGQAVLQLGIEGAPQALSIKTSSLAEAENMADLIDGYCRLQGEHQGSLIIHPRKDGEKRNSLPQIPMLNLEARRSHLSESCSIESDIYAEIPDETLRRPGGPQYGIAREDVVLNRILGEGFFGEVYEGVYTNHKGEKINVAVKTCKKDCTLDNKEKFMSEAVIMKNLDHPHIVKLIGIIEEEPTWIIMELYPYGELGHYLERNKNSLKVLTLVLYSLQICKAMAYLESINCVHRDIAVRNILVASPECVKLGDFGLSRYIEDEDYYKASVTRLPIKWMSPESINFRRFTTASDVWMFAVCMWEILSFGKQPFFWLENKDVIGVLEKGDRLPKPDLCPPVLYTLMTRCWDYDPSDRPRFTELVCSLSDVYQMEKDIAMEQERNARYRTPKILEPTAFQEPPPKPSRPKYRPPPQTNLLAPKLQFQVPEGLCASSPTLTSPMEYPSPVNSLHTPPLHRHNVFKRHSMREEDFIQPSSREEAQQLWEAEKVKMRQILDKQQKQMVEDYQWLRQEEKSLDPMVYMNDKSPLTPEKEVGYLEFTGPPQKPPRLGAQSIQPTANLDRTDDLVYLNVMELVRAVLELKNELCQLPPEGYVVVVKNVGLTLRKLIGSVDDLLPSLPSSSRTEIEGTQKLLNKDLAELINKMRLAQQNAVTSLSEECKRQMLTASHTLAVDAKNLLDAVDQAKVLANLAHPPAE
CYP2C19 inhib – human CYP2C19 inhibition | CYP2C19 Supersomes, luciferin-H EGE luminescence, 30 min | hit rate 21% among 96,000 | inhibition, % at 5 µM | P33261;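 active = CYP2C19 inhibition above a set limit at 5 µM in the primary screen, cut at about 50% in these data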
CYP2C19 act – cytochrome P450 2C19 (human) activation. P33261. recombinant CYP2C19, luciferin-H EGE luminescence; stronger effect = higher value; 0 = fully inhibited enzyme, 1 = untreated enzyme. activation factor at 5 µM. 96,000 tested, under 10 active. AID 1025;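 active = activation factor of at least 2 at 5 µM in the primary screen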
CYP2C9 activ – CYP2C9 (human) activation; P11712; activation factor at 5 µM; recombinant CYP2C9, luciferin-H conversion, luminescence; stronger effect = higher value; factor 1 = untreated enzyme, 0 = blocked; hit rate 1.4% among 96,000;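 active = activation factor of 2 or more for CYP2C9 at a 5 µM dose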
CYP2C9 inh – inhibitors of human CYP2C9; AID 777; P11712; inhibition, % at 5 µM; hit rate 20% among 96,000; CYP2C9 Supersomes, luciferin-H conversion, luminescence;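 active = blocking of liver enzyme CYP2C9 beyond about 50% at 5 µM, limit read from the data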
Each line names hits and unclear results; the compound was inactive in the other large screens.

COC(=O)CCn1nnc(-c2cccs2)n1	CYP2C19 inhib 77.9
CCOC(=O)C1=NN(C(=O)c2ccc(C)cc2)C(O)(c2ccc(Cl)cc2)C1 (stereo not drawn)	CYP2C19 inhib 55.5
CCNc1nc(NCC)nc(OCCOC(=O)c2ccccc2)n1	CYP2C19 inhib 51
COc1ccc(N(C)S(=O)(=O)c2cccc(C(=O)NC3=NCCS3)c2)cc1	CYP2C9 inh 64
Cc1cccc(OCCCC(=O)N2CCCc3ccccc32)c1C	CYP2C19 inhib 83
NC(=O)C1CCN(C(=O)Cn2cccc2C(=O)c2ccccc2)CC1	none
O=C(c1ccccc1F)N1CCN(c2ncccn2)CC1	none
CN(C)CCNc1oc(COc2ccc(-c3ccccc3)cc2)nc1C#N	none
O=C(CSc1ncn[nH]1)Nc1ccccc1-c1ccccc1	none
Nc1nc(SCc2nc3scc(-c4cccs4)c3c(=O)[nH]2)n[nH]1	none
Cc1ccc2nc(NC(=O)CCCc3nc4ccccc4s3)sc2c1	none
Cc1ccc(N=C(NO)c2nonc2N)cc1	none
Cc1cccc2c1NC(C)CC2C (stereo not drawn)	none
Cc1ccc(CCNC(=O)CCc2nc3ccccc3[nH]2)cc1	none (no result: CYP2C19 inhib, CYP2C19 act, CYP2C9 activ, CYP2C9 inh)
Cc1cc(C)c2c(=O)n(CC(=O)N3CCC(Cc4ccccc4)CC3)sc2n1	none (no result: PTK2B oligo ant)
COc1cccc(-c2cc(C(F)(F)F)nc(N3CCCCC3)n2)c1	none
Cc1ccc(C2(CC(=O)N3CCCC3)CCOC(C(C)C)C2)cc1 (stereo not drawn)	none
N#Cc1cnc(Nc2nc3ccccc3o2)nc1-c1ccccc1	CYP2C9 inh 62
CCCc1nc(N2CCCC2)c(C#N)c2c1CCCC2	CYP2C9 inh 73.4
C=CCn1c(C)cc(C(=O)CSc2nc3ccccc3c(=O)[nH]2)c1C	none
Cc1[nH]nc2c1C1(CCC3(CC1)OCCO3)C(C#N)=C(N)O2	none
O=C(CN(Cc1ccc2c(c1)OCO2)C(=O)CSc1nc2ccccc2o1)NC1CCCCC1	CYP2C19 inhib 98, CYP2C9 inh 96
Cc1cc(C)nc(N(C#N)CN2C(=O)c3ccccc3S2(=O)=O)n1	none
O=c1nc2n(c3ccc(Br)cc13)CCS2	none (no result: CYP2C19 inhib, CYP2C19 act, CYP2C9 activ, CYP2C9 inh)
O=C(O)/C(=C\c1ccco1)NC(=O)c1cccc2ccccc12	none
Cc1cc(NC(=O)CSc2nnc(-c3ccc(Br)o3)n2Cc2ccccc2)no1	CYP2C19 inhib 58.0, CYP2C9 inh 66.2
COC(=O)c1ccccc1NC(=S)NC(=O)c1cccc2ccccc12	none
Cc1ccc(C)c(CN2CCCN(C(=O)Cn3ncc4c3-c3ccccc3OC4)C2)c1	CYP2C19 inhib 79, CYP2C9 inh 56 (no result: PTK2B oligo ant)
COC(=O)c1ccccc1NC(=O)C1CCCN(c2nnc(-n3cccc3)s2)C1 (stereo not drawn)	none (no result: PTK2B oligo ant)
CC12CCC(C(=O)N3CCN(Cc4ccccc4)CC3)(OC1=O)C2(C)C (stereo not drawn)	CYP2C19 inhib 71.5, CYP2C9 inh 67.4
O=C(O)/C=C/c1cn(Cc2ccccc2)nc1-c1ccccc1	none
COc1ccc(OC)c(CN2CCN(c3ccccc3OC)CC2)c1	CYP2C19 inhib 77.9
Cc1ccc(C(=O)CN(C(=O)c2ccc(Cl)c(Cl)c2)N2C(=O)C3C4C=CC(C4)C3C2=O)cc1 (stereo not drawn)	CYP2C19 inhib 79, CYP2C9 inh 93
COc1cc(NC(=O)CCc2ccccc2)c(C(=O)O)cc1OC	none
CNC(=O)COc1ncnc2sccc12	none
CCn1c(SCC(=O)C(C)(C)C)nnc1-c1cccnc1	none
O=C(NC(c1ccccc1)c1c(O)ccc2ccccc12)c1ccccc1Cl (stereo not drawn)	PTK2B oligo ant -3.3, CYP2C19 inhib 76, CYP2C9 inh 93
N#C/C(=C/c1ccc(Sc2nc3ccccc3[nH]2)o1)c1cccc(Br)c1	PTK2B oligo ant -3.1, CYP2C19 inhib 96, CYP2C9 inh 97
Cc1ccc(S(=O)(=O)N(CC(=O)NCCSc2ccccn2)c2cc(C)cc(C)c2)cc1	CYP2C9 inh 79.3
CCc1nc(N2CCCC2)c(C#N)c2c1CCCC2	none
Cc1nc(NCc2ccccn2)c2ccccc2n1	none
COc1cccc(C2=NOC(C(=O)NCc3ccccc3)C2)c1 (stereo not drawn)	CYP2C19 inhib 50.5
Cn1c(N)c(C(=O)COC(=O)C2=COCCO2)c(=O)n(C)c1=O	none
